High-throughput results as filed in PubChem.
FLuc modulator: inhibits or activates purified firefly luciferase, miR-21 counter-screen | P08659 | 6.9% of 360,000 active | Potency, µM (highest dose often 57.5 µM), inactives show at the top dose activity change, negative = inhibition, actives largely listed as inhibitors | purified FLuc, Km substrates, luminescence inhibition;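 note: plate controls were vehicle for no effect and reference inhibitor for full effect; nearly all actives have a fitted effect of over 55% in size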
Target sequence (P08659 whole entry, looked up): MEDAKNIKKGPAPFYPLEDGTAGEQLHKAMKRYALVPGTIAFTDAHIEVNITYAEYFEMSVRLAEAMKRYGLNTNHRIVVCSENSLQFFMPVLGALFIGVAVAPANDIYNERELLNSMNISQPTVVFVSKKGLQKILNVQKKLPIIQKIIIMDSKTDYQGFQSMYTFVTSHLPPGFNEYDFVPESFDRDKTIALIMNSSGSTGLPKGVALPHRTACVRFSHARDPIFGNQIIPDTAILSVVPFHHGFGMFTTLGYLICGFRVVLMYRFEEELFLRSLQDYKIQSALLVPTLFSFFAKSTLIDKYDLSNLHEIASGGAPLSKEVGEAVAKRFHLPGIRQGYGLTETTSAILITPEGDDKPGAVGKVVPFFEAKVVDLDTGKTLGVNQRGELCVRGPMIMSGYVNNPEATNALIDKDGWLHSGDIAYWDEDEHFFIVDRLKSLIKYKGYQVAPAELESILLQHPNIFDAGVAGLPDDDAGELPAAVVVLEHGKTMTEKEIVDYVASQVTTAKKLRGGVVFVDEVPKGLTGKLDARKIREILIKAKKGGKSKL
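Biochemical qHTS of compounds, final roughly 60 µM downward over six points, against 10 nM purified firefly luciferase using Km concentrations of substrates (10 uM D-luciferin, 10 uM ATP) in Tris acetate pH 7.5 buffer; luminescence output.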
ELG1 genotox: inducers of genotoxicity in HEK293T ELG1-luciferase cells | Potency, µM (doses to about 46 µM), for inactives: at the highest dose activity change, positive = activation, hits mostly activators | 1.3% of 330,000 active | HEK293T ELG1-luciferase reporter, luminescence, 16 h; note: % of control where 0% means no effect; nearly all actives have a fitted effect of over 60% in size
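Step 1: seed 2,000 HEK293T ELG1-luciferase cells per well. Step 2: add compound or DMSO, incubate 16 hr at 37 °C. Step 3: ONE-Glo, 30 min at room temperature, read luminescence.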
SMN2 splice up: increases expression of the SMN2 splice variant | Potency, µM (series often up to 46.1 µM), for inactives: top-dose activity change, positive = activation, most hits filed as activators | HEK293 SMN2-luciferase splicing reporter, luminescence, 30-36 h | 2.8% of 210,000 active; note: % of control where 0% means no effect; nearly all actives have a fitted effect of over 55% in size
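HEK293 cells carry an SMN2 minigene-luciferase reporter in which exon 7 inclusion puts luciferase in frame. Cells were seeded at 2000 cells/well, attached for 10-12 hours, then exposed to compounds for 30-36 hours at 37C before ONE-Glo luminescence.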
NPC1 promoter act: activates the NPC1 promoter | Huh7 NPC1 promoter luciferase reporter, 24 h | Potency, µM (series often up to 9.22 µM), inactives show top-dose activation, most hits filed as activators | 2.4% of 320,000 active | AID 485313; note: % of control where 0% means no effect; nearly all actives have a fitted effect of over 60% in size
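Luminescence from an NPC1 promoter-driven luciferase reporter in stably transfected Huh7 cells was measured after 24 h compound treatment at 37 °C, followed by 10 min ambient incubation with luciferase detection reagent.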
Rab9 promoter act: activates the Rab9 promoter. 2.8% of 320,000 active. Potency, µM (doses to about 9.22 µM), inactives show at the top dose activation, negative = inhibition, usual class: activators. Huh7 Rab9 promoter-luciferase reporter, luminescence, 24 h; note: % of control where 0% means no effect; nearly all actives have a fitted effect of over 60% in size
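Huh7 cells stably carrying Rab9 promoter–luciferase reporter, plated 1500 cells/well, compound added after 2 h and incubated 24 h at 37 °C; luciferase luminescence then read after 10 min with detection reagent.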
ELG1 repair inh: inhibitors of ELG1-dependent DNA repair in HEK293T cells; HEK293T ELG1-luciferase reporter, luminescence, 16 h; DNA damage induced by 5-fluorouridine; Potency, µM (top dose mostly 46.1 µM), without a hit: at the top dose activity change, negative = inhibition, usual class: inhibitors; 2.3% of 330,000 active; note: % is set by controls: 0 for no effect and ±100 for the full control effect; nearly all actives have a fitted effect of over 55% in size
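Reporter activity after DNA damage by 5-fluorouridine is monitored. Compound-treated cells incubate 16 hr at 37 °C, then ONE-Glo is added for 30 min before luminescence reading.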
Starred values were filed as active, the others as inactive; ? = inconclusive; . = not tested or not shown; [ ] = remark or other dose. This is a sample that favours compounds with a hit; in the whole collection about 9.2% have one here. Calls come from the whole dose curve; as a rule, active = well fitted curve in the direction sought with a large enough effect; inconclusive = small, poorly fitted or top-dose-only effect, or another doubt; inactive = no such curve, though single readings can be large; an effect the other way counts as inactive or inconclusive. Potency is the fitted concentration of half-maximal effect.

SMILES	FLuc modulator	ELG1 genotox	SMN2 splice up	NPC1 promoter act	Rab9 promoter act	ELG1 repair inh
COc1cc(OC)c(C(=O)NCC(c2cccs2)N(C)C)cc1OC (stereo unspecified)	-14%	6%	9%	-1%	-10%	28%
c1ccc(-c2nnc3n2CCCC3)cc1	2%	0%	1%	1%	1%	9%
O=C(Nn1c(O)c(C=C2N=c3ccccc3=N2)sc1=S)c1ccccc1Cl	15µM*	-1%	-3%	-1%	-1%	?
CCC(C)NC(=O)C1CCN(C(=O)c2cc3sccc3n2Cc2ccc(Cl)cc2)CC1 (stereo unspecified)	4%	.	-49%	.	.	.
COc1ccccc1NC(=O)c1cc(S(=O)(=O)NCc2ccccc2)ccc1F	-3%	-11%	-24%	1%	3%	16µM*
O=c1[nH]c(SCc2nc3ccccc3c(=O)n2-c2ccccc2C(F)(F)F)nc2ccccc12	2%	-2%	-5%	1%	-7%	18µM*
COc1ccc(S(=O)(=O)N2CCN(c3ccc4nnc(-c5ccc(F)cc5)n4n3)CC2)cc1	-1%	-10%	-2%	-6%	-2%	18µM*
CC(=O)Nc1ccc(-c2cn3ccsc3n2)cc1	12µM*	5.8µM*	10µM*	1.6µM*	1.4µM*	?
CN(C)c1ccc(N=Cc2nc(-c3ccccc3)oc2OC(=O)c2cccc(Br)c2)cc1	?	?	16µM*	?	28%	?
COc1ccc2c(c1)CCc1c(C(=O)N3CCCc4ccccc43)noc1-2	13µM*	?	-18%	14%	7%	0%
COC(=O)C1=C(C)N(C(C)C)C(=O)C1(NC(=O)c1ccccc1OC)C(F)(F)F (stereo unspecified)	3%	.	-12%	.	.	.
CCn1cc(Cl)c(C(=O)Nc2ccc3c(c2)OCCO3)n1	6µM*	?	11µM*	3.2µM*	1.6µM*	?
CCn1c(SCC(=O)NCCc2ccccc2)nnc1-c1cccs1	4%	-2%	-11%	0%	3%	-3%
COc1ccc(/C=N/NC(=O)CCC(=O)Nc2ccccc2)cc1OC	-18%	0%	10%	1%	-7%	8%
CC(OC(=O)C1CCCC1)C(=O)Nc1ncc(Cl)cc1Cl (stereo unspecified)	4%	5%	.	0%	-2%	-5%
Fc1ccc(C2CCCN2Cc2nc(Cc3ccccc3)no2)cc1 (stereo unspecified)	0%	-1%	.	-2%	0%	-3%
CCCCC[C@H](O)/C=C/[C@H]1OC(O)C[C@H](O)[C@@H]1C/C=C\CC(=O)O (stereo partly specified)	.	.	1%	.	.	.
O=C(NCc1ccccn1)c1cc(-c2ccccc2)on1	?	?	?	24%	?	?
O=C(O)c1ccccc1C(=O)Nc1ccc(-n2ccc(C(F)(F)F)n2)cc1	?	0%	.	-8%	-6%	-3%
CCNC(=S)N/N=C/c1ccc(OCC(=O)Nc2ccc(OC)cc2)c(OC)c1	6%	-3%	-13%	-1%	-2%	?
CCN(CC)c1ccc(S(=O)(=O)N2CCOCC2)cc1NC(=O)CSc1nnc(N)s1	-8%	-2%	.	-5%	-6%	-7%
Cc1c(C(=O)Nc2nc3ccccc3[nH]2)oc2ccccc12	3µM*	?	10µM*	?	4µM*	?
COC(=O)c1ccc(NC(=O)c2cc3sccc3n2C)cc1	11µM*	0%	.	19%	-17%	10%
COc1cccc(CC(=O)Nc2ccc3nc(N4CCC(C)CC4)cc(C)c3c2)c1	-13%	.	-18%	.	.	.
Cc1c(C(=S)Nc2ccccc2)cnn1-c1ccccc1	15µM*	1%	5%	?	?	21%
SMILES	FLuc modulator	ELG1 genotox	SMN2 splice up	NPC1 promoter act	Rab9 promoter act	ELG1 repair inh
COc1cc(NC(=O)c2cc3nc(C)cc(C)n3n2)c(OC)cc1Cl	3µM*	?	11µM*	2.5µM*	1.3µM*	?
O=C1CCCN1c1ccc(C(=O)N(Cc2nnc(-c3ccc(Cl)cc3)o2)C2CC2)cc1	?	0%	.	1%	-5%	-5%
O=C(NNc1ccccc1)C(=O)NNS(=O)(=O)c1ccc(CCCl)cc1	0%	9%	.	2%	0%	6.5µM*
O=C(Nc1cccc(-c2nc3ccccc3s2)c1)c1cccs1	13µM*	-1%	?	-2%	3%	?
COC(=O)C(=Cc1ccc(OCc2ccc([N+](=O)[O-])cc2)c(OC)c1)C(=O)OC	9.5µM*	?	16µM*	-1%	1%	?
COc1cccc(CNC(=O)c2cc3c(C)nc4ccccc4c3o2)c1	3%	-13%	-56%	1%	-6%	?
Cc1ccc(S(=O)(=O)Nc2nc(C)c(C(=O)Nc3ccccc3)s2)cc1	-18%	-1%	?	-3%	1%	8%
CCOC(=O)C(=O)N1CCC(C(=O)OC)CC1	0%	-5%	11%	0%	-4%	1%
Clc1ccc(CSc2nc3ccncc3[nH]2)cc1	4.8µM*	2.9µM*	11µM*	0.63µM*	0.71µM*	?
COc1ccc(OCC(=O)NCCc2c[nH]c3ccccc23)cc1	1%	-2%	.	-1%	-1%	0%
O=C1c2ccccc2CN1CCSC(=S)N1CCOCC1	12µM*	?	13µM*	3.5µM*	3.5µM*	?
COc1ccc(CC(=O)c2ccc(O)cc2O)cc1	?	?	-83%	?	?	?
COc1ccc(C(=O)NC=C2C(=O)OC(C)(C)OC2=O)cc1	-8%	-1%	-3%	1%	-3%	8%
CS(=O)(=O)N1CCN(c2ccc(NC(=S)NC(=O)c3cccs3)cc2)CC1	-2%	3%	.	3%	-8%	16%
S=C(Nc1ccc(Nc2ccccc2)cc1)Nc1ccccn1	?	?	-68%	-12%	-6%	12%
COc1ccc(CCNC(=O)C2CCN(S(=O)(=O)c3ccc(SC)cc3)CC2)cc1	3%	-7%	.	0%	-1%	-24%
Cc1ccc(Nc2nc(N)nc(CCl)n2)cc1	1.9µM*	17%	.	-49%	-49%	-23%
Nc1cc(-c2ccc(Br)cc2)nc2cc(-c3ccccc3)nn12	?	-17%	-25%	-1%	-2%	?
O=C(CN1CCN(S(=O)(=O)c2ccc(F)cc2)CC1)Nc1ccccc1C(=O)NC1CC1	5%	-1%	.	0%	-2%	-7%
Fc1cccc2sc(N3CCOCC3)nc12	?	14%	?	13%	21%	?
